B2AR arrestin – agonists driving beta-arrestin recruitment to human beta2-adrenergic receptor. Potency, µM (titrated, usually from 46.1 µM), without a hit: at the highest dose activation, actives largely listed as activators. P07550. actives 0.02% (n = 330,000). beta-arrestin recruitment to beta2AR, cell-based reporter;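 note: 0% = DMSO controls and full agonism = EC100 isoproterenol or metaproterenol; nearly all actives have a fitted effect of over 65% in size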
Target sequence (P07550 whole entry, looked up): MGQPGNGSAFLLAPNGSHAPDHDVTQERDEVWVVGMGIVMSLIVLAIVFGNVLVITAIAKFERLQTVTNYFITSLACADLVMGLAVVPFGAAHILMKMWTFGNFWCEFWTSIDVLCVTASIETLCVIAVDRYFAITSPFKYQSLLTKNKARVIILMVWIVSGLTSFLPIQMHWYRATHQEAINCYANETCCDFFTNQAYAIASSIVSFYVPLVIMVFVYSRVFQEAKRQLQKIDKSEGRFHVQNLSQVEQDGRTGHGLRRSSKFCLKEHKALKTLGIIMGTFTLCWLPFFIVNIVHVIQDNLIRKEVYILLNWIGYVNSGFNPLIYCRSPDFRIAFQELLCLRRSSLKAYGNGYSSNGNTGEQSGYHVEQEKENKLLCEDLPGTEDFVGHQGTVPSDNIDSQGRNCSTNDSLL
VP16 counter – Gal4-VP16 reporter inhibition counter-screen. Drosophila S2 Gal4-VP16 UAS-luciferase, luminescence, 20 h. Potency, µM (doses to about 53.6 µM), for inactives: at the top dose activity, negative = inhibition, most hits filed as inhibitors. actives 3.5% (n = 310,000);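 note: Gal4-VP16 expression switched on by copper sulfate through the metallothionein promoter; nearly all actives have a fitted effect of over 50% in size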
NPSR antagonist – antagonists of human neuropeptide S receptor cAMP signaling. CHO-NPSR cells, cAMP TR-FRET, antagonist mode. Q6W5P4. actives 1% (n = 220,000). Potency, µM (doses to about 38.3 µM), for inactives: top-dose activity change, negative = inhibition, most hits filed as inhibitors; note: nearly all actives have a fitted effect of over 50% in size
RORgamma inh – inhibitors of mouse ROR gamma transcriptional activity; P51450; Drosophila S2 Gal4-RORgamma UAS-luciferase reporter, 20 h; Potency, µM (series often up to 53.6 µM), for inactives: at the top dose activity change, negative = inhibition, actives largely listed as inhibitors; actives 5.4% (n = 310,000); AID 2551; note: nearly all actives have a fitted effect of over 60% in size
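Schneider cells (Drosophila), stable Gal4 DBD–ROR gamma + UAS-luc; 1 hr cmpd preincubation; Cu2+ induction 700 uM final; 20 hr ambient; luminescence.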
* = called active by the depositor; [ ] = another dose, or the depositor's remark. A selection: hits, their analogues and other compounds. The true share with any hit is near 5.7%. Calls come from the whole dose curve; as a rule, active = well fitted curve in the direction sought with a large enough effect; inconclusive = small, poorly fitted or top-dose-only effect, or another doubt; inactive = no such curve, though single readings can be large; an effect the other way counts as inactive or inconclusive. Unless noted, % is set by controls: 0 for no effect and ±100 for the full control effect; potency is the fitted concentration of half-maximal effect.

Results for O=[N+]([O-])c1cccc(/C=N/NC2=NCCCCC2)c1 ?
B2AR arrestin: 0%; VP16 counter: -2%; NPSR antagonist: 4%; RORgamma inh: 5%

How did COc1ccc(NC(=O)CN(C)C2CCCCC2)c([N+](=O)[O-])c1 do in these assays?
B2AR arrestin: -1%; VP16 counter: -10%; NPSR antagonist: 3%; RORgamma inh: -15%

What do the screens show for `O=C(C[n+]1cccc(/C=N/O)c1)N1CCCc2ccccc21`?
B2AR arrestin: 0%; VP16 counter: 0%; NPSR antagonist: 19%; RORgamma inh: 12%

How did Cc1sc2ncnc(NCC3(N4CCOCC4)CCCCC3)c2c1C do in these assays?
B2AR arrestin: 0%; VP16 counter: -11%; NPSR antagonist: inconclusive; RORgamma inh: 58%

Results for COc1ccccc1CNC(=O)CCNS(=O)(=O)c1ccc2c(c1)oc(=O)n2C ?
B2AR arrestin: 0%; VP16 counter: 1%; RORgamma inh: -15%

What do the screens show for `COc1ccc(Cl)cc1NC(=S)N1CCC(c2ccc(C)cc2)C1` (centres undefined)?
B2AR arrestin: 0%; VP16 counter: -17%; NPSR antagonist: -21%; RORgamma inh: 13µM*

What do the screens show for `Cc1ccc(S(=O)(=O)/C=C/C#N)cc1`?
VP16 counter: 0.56µM*; RORgamma inh: 1.1µM*

Results for CCOc1nc(-c2ccc(Cl)cc2)nc2ccccc12 ?
B2AR arrestin: 0%; VP16 counter: -13%; NPSR antagonist: -1%; RORgamma inh: 2%

What do the screens show for `O=C(Nc1ncccn1)c1ccc([N+](=O)[O-])o1`?
B2AR arrestin: -1%; VP16 counter: inconclusive; NPSR antagonist: 0%; RORgamma inh: 14µM*

What do the screens show for `Cn1c(OCc2cccnc2)nc2c1c(=O)n(Cc1ccccc1)c(=O)n2C`?
B2AR arrestin: 0%; VP16 counter: 6.3µM*; NPSR antagonist: -17%[46.1 µM]; RORgamma inh: 11µM*

What do the screens show for `O=[N+]([O-])c1cncc([N+](=O)[O-])c1Nc1cccc(O)c1`?
B2AR arrestin: 0%; VP16 counter: 11µM*; RORgamma inh: inconclusive

How did N/C(=N\OC(=O)/C=C/c1ccccc1Cl)c1ccccn1 do in these assays?
B2AR arrestin: 0%; VP16 counter: -25%[10 µM]; NPSR antagonist: 9%; RORgamma inh: 11µM*

Results for C=CCNC(=O)NC(=S)c1ccccc1 ?
B2AR arrestin: 0%; VP16 counter: inconclusive; NPSR antagonist: -13%[46.1 µM]; RORgamma inh: 13µM*

Results for Cc1cc(C2=NNC(=NC3CCCCC3)SC2)c(C)n1-c1c(C)n(C)n(-c2ccccc2)c1=O ?
B2AR arrestin: -1%; VP16 counter: -27%; NPSR antagonist: -13%; RORgamma inh: -8%

What do the screens show for `COc1ccc(NC(=O)c2ccccn2)cc1`?
B2AR arrestin: 0%; VP16 counter: 11µM*; NPSR antagonist: -11%[46.1 µM]; RORgamma inh: 7.9µM*

Results for Cc1[nH]n(C2=NCCS2)c(=O)c1N=Nc1cccc(C(F)(F)F)c1 ?
B2AR arrestin: 0%; VP16 counter: 0.63µM*; NPSR antagonist: -35%; RORgamma inh: 0.28µM*

How did O=C(Nc1ccc(N2CCOCC2)c(Cl)c1)c1ccccc1Cl do in these assays?
B2AR arrestin: 0%; VP16 counter: -2%; NPSR antagonist: 10%; RORgamma inh: -9%

How did O=c1cnc2cnc(N3CCNCC3)nc2n1C1CC1 do in these assays?
VP16 counter: -7%; RORgamma inh: 17%

Results for COc1ccc(C(=O)N/N=C/c2ccc(N3CCOCC3)o2)cc1OC ?
B2AR arrestin: -1%; VP16 counter: 7%; NPSR antagonist: -15%; RORgamma inh: inconclusive

Results for Cc1ccc(C(=O)NC(=S)Nc2ccc(CN3CCCCC3)cc2)c(C)c1 ?
B2AR arrestin: 0%; VP16 counter: inconclusive; NPSR antagonist: 4%; RORgamma inh: 13µM*

How did COc1cccc(NC(=O)Cn2c3ccc(F)cc3c3nc4n(c(=O)c32)CCCS4)c1 do in these assays?
B2AR arrestin: 0%; VP16 counter: -4%; RORgamma inh: 11%

What do the screens show for `C=CCC(CC=C)(NC(=O)c1ccccc1)c1ccccc1`?
B2AR arrestin: 0%; VP16 counter: 18µM*; NPSR antagonist: -17%[46.1 µM]; RORgamma inh: -15%

Results for CCOC(=O)CCN1C(=O)[C@H]2[C@H]3[C@H](O)[C@H](O)C/C(=N/OCC(C)C)[C@@H]3CC[C@@H]2C1=O ?
VP16 counter: 1%[10 µM]; RORgamma inh: 9%[10 µM]

How did Cn1cc(/C=N\NC(=O)c2cccs2)c2ccccc21 do in these assays?
B2AR arrestin: 0%; VP16 counter: inconclusive; NPSR antagonist: 5%; RORgamma inh: 8.9µM*

Results for Fc1cccc(-c2n[nH]c(=S)n2-c2ccccc2)c1 ?
B2AR arrestin: -1%; VP16 counter: 7.9µM*; RORgamma inh: 8.9µM*

What do the screens show for `CCOc1ccc(-c2nc(=S)[nH][nH]2)cc1`?
B2AR arrestin: -1%; VP16 counter: 22µM*; NPSR antagonist: inconclusive; RORgamma inh: 5µM*

Results for Cc1cc(C)c2nc(SC(C)C(=O)NCC(=O)Nc3ccc(F)c(F)c3F)cc(C)c2c1 (centres undefined) ?
B2AR arrestin: -1%; VP16 counter: -9%; NPSR antagonist: -17%; RORgamma inh: -4%

What do the screens show for `S=c1[nH]nc(C2CCCCC2)n1/N=C/c1c(Cl)cccc1Cl`?
B2AR arrestin: 3%; VP16 counter: inconclusive; RORgamma inh: inconclusive

Results for COc1ccc(Cc2n[nH]c(=S)o2)cc1 ?
B2AR arrestin: 0%; VP16 counter: -2%; NPSR antagonist: -7%; RORgamma inh: 9%

How did Cc1ccc(N=Nc2ccc3ccccc3c2O)cc1 do in these assays?
B2AR arrestin: -1%; VP16 counter: inconclusive; RORgamma inh: -2%[1.91 µM]

Results for Oc1[nH]c2ccc(Br)cc2c1N=NC(=S)NCC1CCCO1 (centres undefined) ?
B2AR arrestin: inconclusive; VP16 counter: inconclusive; NPSR antagonist: inconclusive; RORgamma inh: 1.4µM*

Results for CCc1sc(C(=O)Nc2nccs2)cc1C ?
B2AR arrestin: -1%; VP16 counter: inconclusive; RORgamma inh: 7.9µM*

How did CCOC(=O)NC(=O)c1cn(Nc2ccccc2)c(=O)[nH]c1=O do in these assays?
B2AR arrestin: -1%; VP16 counter: -5%; NPSR antagonist: 2%; RORgamma inh: 0%

How did O=C(OCc1nnc(-c2ccc(Cl)cc2)o1)c1ccc(O)cc1 do in these assays?
B2AR arrestin: -1%; VP16 counter: 4%; NPSR antagonist: -1%; RORgamma inh: 17%

How did Clc1ccc(N=c2ssnc2Cl)cc1 do in these assays?
B2AR arrestin: 0%; VP16 counter: 11µM*; NPSR antagonist: -13%[46.1 µM]; RORgamma inh: inconclusive

Results for Oc1c(N=NC(=S)Nc2ccccc2F)c2ccccc2n1Cc1cccc(Cl)c1 ?
B2AR arrestin: 0%; VP16 counter: 3.5µM*; NPSR antagonist: -3%; RORgamma inh: inconclusive

What do the screens show for `CCOC(=O)c1cnc(-n2nc(C)cc2C)nc1Nc1ccccc1OC`?
B2AR arrestin: 0%; VP16 counter: 2.2µM*; NPSR antagonist: -2%[46.1 µM]; RORgamma inh: 1.3µM*

What do the screens show for `O=C(Nc1ccncc1)c1cc(S(=O)(=O)N2CCOCC2)ccc1Cl`?
B2AR arrestin: -1%

Results for CCCCn1c(N)c(N(CCOC)C(=O)c2cccc(S(=O)(=O)N(C)c3ccc(C)cc3)c2)c(=O)[nH]c1=O ?
B2AR arrestin: 0%
